Whole data set: some 16,000 sequences, median “e-score” near -0.044, cut for the highest 2% near 0.38. The full list was thinned out, with the highest values kept by preference.
Target: T1, GST-NbGlk1(82-244) (Nicotiana benthamiana)
T1 chain: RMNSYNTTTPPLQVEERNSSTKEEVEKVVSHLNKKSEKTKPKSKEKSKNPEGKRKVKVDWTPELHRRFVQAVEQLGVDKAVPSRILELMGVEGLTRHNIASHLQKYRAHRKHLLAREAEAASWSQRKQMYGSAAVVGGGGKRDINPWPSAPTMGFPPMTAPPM
Assay: protein-binding microarray; NbGlk1 is a Golden2-like transcription factor of Nicotiana benthamiana; high values mean tight binding
Conditions: protein: recombinant; tags: GST (pTH6838); dsDNA, one strand shown

| Sequence | binding signal |
| --- | --- |
| AAAAGAAT | 0.267 ± 0.0274 E-score |
| AACGGATC | 0.25 ± 0.015 E-score |
| AACAATCT | 0.244 ± 0.0358 E-score |
| ATCTCTAG | 0.294 ± 0.0244 E-score |
| AGTGTAAT | 0.362 ± 0.0129 E-score |
| AATATTGA | 0.222 ± 0.0953 E-score |
| AACTGATT | 0.296 ± 0.0177 E-score |
| ATACAGAA | 0.221 ± 0.0562 E-score |
| AATATCGT | 0.322 ± 0.0372 E-score |
| CAAATCAC | 0.272 ± 0.0674 E-score |
| ATCGTCTA | 0.208 ± 0.048 E-score |
| ATCTCCGG | 0.318 ± 0.0623 E-score |
| ATCTATAC | 0.231 ± 0.121 E-score |
| AGGGATTC | 0.359 ± 0.0107 E-score |
| AGATTATG | 0.35 ± 0.0249 E-score |
| ACGATCTC | 0.295 ± 0.0231 E-score |
| AAAATCTG | 0.478 ± 0.0028 E-score |
| ATCCGCCA | 0.254 ± 0.0406 E-score |
| ATATTGCG | 0.328 ± 0.0285 E-score |
| ATCTATCA | 0.276 ± 0.0314 E-score |
| CAATCAAA | 0.214 ± 0.036 E-score |
| AGGATTAC | 0.449 ± 0.00837 E-score |
| ATCCAAAC | 0.241 ± 0.133 E-score |

| Sequence | binding signal |
| --- | --- |
| AAATCAAA | 0.309 ± 0.0265 E-score |
| ATAGATTA | 0.339 ± 0.0049 E-score |
| CAGATACC | 0.318 ± 0.0659 E-score |
| ATCTCAAA | 0.337 ± 0.00799 E-score |
| ACCAAGAT | 0.289 ± 0.0649 E-score |
| AATAAAAT | 0.285 ± 0.0273 E-score |
| AATAGAGA | 0.257 ± 0.00976 E-score |
| AAATTTCG | 0.332 ± 0.0714 E-score |
| AATCTGCA | 0.414 ± 0.00858 E-score |
| ATTGCGTA | 0.367 ± 0.0361 E-score |
| ATCTGTAA | 0.331 ± 0.0244 E-score |
| ACGAATCG | 0.283 ± 0.0452 E-score |
| AAAATCTC | 0.4529 ± 0.00114 E-score |
| AGAGATTC | 0.434 ± 0.028 E-score |
| AATATATC | 0.311 ± 0.00568 E-score |
| CAATCTAA | 0.351 ± 0.0122 E-score |
| ATTTTCGA | 0.266 ± 0.0802 E-score |
| ACAGAATC | 0.45398 ± 0.00026 E-score |
| AGAATTCG | 0.221 ± 0.0588 E-score |
| AATTTGCG | 0.223 ± 0.0644 E-score |
| AAATATTC | 0.306 ± 0.0275 E-score |
| ACATATCC | 0.214 ± 0.0275 E-score |
| ATATCCCC | 0.36 ± 0.0106 E-score |

| Sequence | binding signal |
| --- | --- |
| AGATCTTC | 0.428 ± 0.0156 E-score |
| ATAAGGAT | 0.22 ± 0.0746 E-score |
| ATAATCCA | 0.354 ± 0.0347 E-score |
| ATTTTTAA | 0.221 ± 0.0275 E-score |
| AAATCCAC | 0.43 ± 0.0323 E-score |
| ATCGCGGC | 0.208 ± 0.0886 E-score |
| AAAATAAA | 0.218 ± 0.15 E-score |
| CAGAATCG | 0.33 ± 0.0217 E-score |
| CAAGATCG | 0.284 ± 0.0247 E-score |
| ATATGAAA | 0.266 ± 0.036 E-score |
| AATATCCA | 0.396 ± 0.0292 E-score |
| AATCAAAT | 0.297 ± 0.0152 E-score |
| AATGCAAT | 0.303 ± 0.0228 E-score |
| CAAATCCC | 0.315 ± 0.0145 E-score |
| ATCGCAAA | 0.234 ± 0.0734 E-score |
| ATCTGAAT | 0.319 ± 0.0412 E-score |
| ATATATAT | 0.244 ± 0.0459 E-score |
| ATCTTTGG | 0.304 ± 0.0128 E-score |
| ACGCGTAT | 0.211 ± 0.0436 E-score |
| ATCGCGTG | 0.304 ± 0.0178 E-score |
| AAGATATT | 0.393 ± 0.0518 E-score |
| AATATTCC | 0.341 ± 0.0191 E-score |
| ATCGCGAT | 0.4239 ± 0.000981 E-score |

| Sequence | binding signal |
| --- | --- |
| AGGAAAAT | 0.226 ± 0.0215 E-score |
| ATCCTCCG | 0.257 ± 0.0282 E-score |
| AATCTGTA | 0.414 ± 0.00915 E-score |
| CAATCACA | 0.205 ± 0.12 E-score |
| ACAATATC | 0.3871 ± 0.00293 E-score |
| AGCGAAAT | 0.343 ± 0.064 E-score |
| AAATTTTC | 0.273 ± 0.00676 E-score |
| ACGTAATA | 0.285 ± 0.0122 E-score |
| AAACGGAT | 0.245 ± 0.00295 E-score |
| AATCACGC | 0.256 E-score |
| AAATCGCT | 0.295 ± 0.0508 E-score |
| AATCGACT | 0.263 ± 0.0439 E-score |
| AAGATTCT | 0.4522 ± 0.000701 E-score |
| AGATTGCA | 0.4641 ± 0.00231 E-score |
| CAGATCGC | 0.417 ± 0.00441 E-score |
| ATCGTATC | 0.36 ± 0.0262 E-score |
| AATCTTTA | 0.352 ± 0.0119 E-score |
| ATTTATTA | 0.249 ± 0.00743 E-score |
| AGATTACT | 0.429 E-score |
| ATTATAAG | 0.253 ± 0.0219 E-score |
| ATCTCGCA | 0.324 ± 0.0204 E-score |
| AGAAGATA | 0.26 ± 0.0155 E-score |
| AAAGGATT | 0.372 ± 0.061 E-score |

| Sequence | binding signal |
| --- | --- |
| ATATCCTG | 0.373 ± 0.0434 E-score |
| AGATTATC | 0.398 ± 0.0119 E-score |
| ATTCCATG | 0.229 ± 0.0434 E-score |
| AGAATCTC | 0.469 ± 0.0125 E-score |
| CAAATCCG | 0.389 ± 0.00882 E-score |
| AACAGATT | 0.426 ± 0.00502 E-score |
| AACGTAAT | 0.361 ± 0.0152 E-score |
| ACCAAATC | 0.406 ± 0.00414 E-score |
| AATATCGA | 0.326 ± 0.0506 E-score |
| ATTCCACC | 0.235 ± 0.0237 E-score |
| AAGCAATC | 0.386 ± 0.0251 E-score |
| AAGATAAT | 0.221 ± 0.0513 E-score |
| ATAATCCG | 0.337 ± 0.0347 E-score |
| AAATATGG | 0.272 ± 0.0577 E-score |
| CAATCGCA | 0.23 ± 0.0233 E-score |
| AATCCACT | 0.364 ± 0.0439 E-score |
| AGGAATCA | 0.32 ± 0.0361 E-score |
| ACGCGATC | 0.437 ± 0.0114 E-score |
| ACTGAAAT | 0.278 ± 0.0182 E-score |

Source: PMC5836133, “The intracellular immune receptor Rx1 regulates the DNA-binding activity of a Golden2-like transcription factor”
